Experimental findings from the supplement of paper PMC10646978 are described below.

What all share (settings): modulator concentration 10 µM
The subject of experiment [1] is RAW-Dual (murine macrophage reporter line). Briefly: NF-kB reporter (SEAP) activity fold change vs agonist alone; higher = enhanced NF-kB activity. The method, boiled down:
(§1)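 RAW-Dual murine macrophage reporter cells were seeded at 50 000 per well in 384-well plates and pre-incubated 1 hour at 37 °C with compound pin-transferred to 10 μM final. After 1 hour, a PRR agonist was added and cells incubated overnight. Supernatant NF-κB (SEAP, QUANTI-Blue, 620 nm absorbance) and IRF (Lucia luciferase, QUANTI-Luc, luminescence) signals were divided by the mean agonist-only control on the same plate to give fold change. Two replicate plates were averaged, with errors by propagation.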

Experiment [2] has the same test system. Briefly: IRF reporter (Lucia luciferase) activity fold change vs agonist alone; higher = enhanced IRF activity. In outline:
as §1

Experiment [3] has the same test system. Briefly: viability score (confluency relative to resting cells, overnight) (fraction); higher = more viable, active = viable (0.7 or more). In outline: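 RAW-Dual macrophages in 384-well plates were treated overnight with compound at 10 μM final. IncuCyte imaging recorded confluency, and IncuCyte software built two confluency masks across every imaged well. The viability score expresses confluency relative to resting cells and was judged against a cutoff, which a compound met only if both masks exceeded 70% of resting cells.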

[4] abbreviates: agonist: CpG ODN 1826 0.5 ug/mL.

± gives the standard deviation.

As for `CC(C)=CCOc1c2occc2cc2ccc(=O)oc12`, the results for the NF-kB reporter in experiment [1] (setting [4]), in experiment [1] (agonist: LPS 0.1 ug/mL) and in experiment [1] (agonist: MPLA […]) were 1.13 ± 0.27, 0.823 ± 0.064 and 0.957 ± 0.088, respectively. The IRF reporter was 1.09 ± 0.047 in experiment [2] (agonist: 3'3'-cGAMP 10 ug/mL), 1.47 ± 0.17 in experiment [2] (agonist: LPS 0.1 ug/mL) and 1.58 ± 0.21 in experiment [2] (agonist: MPLA […]). Besides, in experiment [3], the viability score was 0.95 (active).
As to `COc1ccc(CCNCc2ccc3ccccc3c2)cc1OC`, the values for the NF-kB reporter in experiment [1] (setting [4]), in experiment [1] (agonist: LPS 0.1 ug/mL) and in experiment [1] (agonist: MPLA […]) were 0.42 ± 0.095, 0.762 ± 0.058 and 0.849 ± 0.08, respectively. The IRF reporter was 0.893 ± 0.045 in experiment [2] (agonist: 3'3'-cGAMP 10 ug/mL), 1.17 ± 0.12 in experiment [2] (agonist: LPS 0.1 ug/mL) and 1.24 ± 0.14 in experiment [2] (agonist: MPLA […]). In addition, in experiment [3], the viability score was 0.984 (active).
For the molecule `CC(C)N(CCC(C(N)=O)(c1ccccc1)c1ccccn1)C(C)C` (stereo unspecified), the figures for the NF-kB reporter in experiment [1] (setting [4]), in experiment [1] (agonist: LPS 0.1 ug/mL) and in experiment [1] (agonist: MPLA […]) were 0.86 ± 0.23, 0.945 ± 0.09 and 0.99 ± 0.067, respectively. For the same molecule, the IRF reporter in experiment [2] (agonist: 3'3'-cGAMP 10 ug/mL) turned out to be 0.849 ± 0.064; in experiment [2] (agonist: LPS 0.1 ug/mL), 0.94 ± 0.2; in experiment [2] (agonist: MPLA […]), 1.12 ± 0.13. Further, the viability score in experiment [3] is 0.998 (active).
For `CCC1(O)C(=O)OCc2c1cc1n(c2=O)Cc2cc3ccccc3nc2-1` (stereo unspecified), the values for the NF-kB reporter in experiment [1] (setting [4]), in experiment [1] (agonist: LPS 0.1 ug/mL) and in experiment [1] (agonist: MPLA […]) were 0.948 ± 0.074, 0.912 ± 0.069 and 0.889 ± 0.092, respectively. The IRF reporter was found to be 1.04 ± 0.033 in experiment [2] (agonist: 3'3'-cGAMP 10 ug/mL), 1.24 ± 0.2 in experiment [2] (agonist: LPS 0.1 ug/mL) and 1.41 ± 0.24 in experiment [2] (agonist: MPLA […]). Further, the viability score in experiment [3] is 0.974 (active).
Consider `CN1C2CCC1CC(OC(=O)[C@H](CO)c1ccccc1)C2` (stereo partly specified), for which the NF-kB reporter in experiment [1] (setting [4]) was found to be 1.05 ± 0.096; in experiment [1] (agonist: LPS 0.1 ug/mL), 0.961 ± 0.051; in experiment [1] (agonist: MPLA […]), 0.984 ± 0.031. Also, the IRF reporter in experiment [2] (agonist: 3'3'-cGAMP 10 ug/mL) is 0.955 ± 0.069; in experiment [2] (agonist: LPS 0.1 ug/mL), 0.968 ± 0.088; in experiment [2] (agonist: MPLA […]), 0.858 ± 0.14. Further, in experiment [3], the viability score was 0.997 (active).
With `CC12CCC3C(CCC4CC(O)CCC43C)C1CCC2=O` (stereo unspecified), the NF-kB reporter in experiment [1] (setting [4]) was found to be 0.888 ± 0.066; in experiment [1] (agonist: LPS 0.1 ug/mL), 1.04 ± 0.051; in experiment [1] (agonist: MPLA […]) it was 0.98 ± 0.021. The IRF reporter in experiment [2] (agonist: 3'3'-cGAMP 10 ug/mL) came to 0.949 ± 0.1; in experiment [2] (agonist: LPS 0.1 ug/mL) it was 0.985 ± 0.033; in experiment [2] (agonist: MPLA […]), 0.972 ± 0.11. Moreover, the viability score in experiment [3] was 1.01 (active).
As to `CCOC(=O)c1ccccc1-c1ccc(C=C2C(=O)NC(=O)N(c3ccc(C)cc3)C2=O)o1`, the NF-kB reporter in experiment [1] (setting [4]) is 0.912 ± 0.071; in experiment [1] (agonist: LPS 0.1 ug/mL), 0.931 ± 0.058; in experiment [1] (agonist: MPLA […]), 0.971 ± 0.087. In addition, the IRF reporter in experiment [2] (agonist: 3'3'-cGAMP 10 ug/mL) came to 0.999 ± 0.061; in experiment [2] (agonist: LPS 0.1 ug/mL), 1.4 ± 0.081; in experiment [2] (agonist: MPLA […]), 1.7 ± 0.14. In experiment [3], the viability score is 0.951 (active).
For the molecule `COc1ccc(-n2c(C)nc3ccc(NC(=O)CC4CCCC4)cc3c2=O)cc1`, the figures for the NF-kB reporter in experiment [1] (setting [4]), in experiment [1] (agonist: LPS 0.1 ug/mL) and in experiment [1] (agonist: MPLA […]) were 1.14 ± 0.14, 1.06 ± 0.13 and 0.932 ± 0.075, respectively. The IRF reporter in experiment [2] (agonist: 3'3'-cGAMP 10 ug/mL) worked out at 0.946 ± 0.048; in experiment [2] (agonist: LPS 0.1 ug/mL), 0.925 ± 0.073; in experiment [2] (agonist: MPLA […]), 0.875 ± 0.15. Also, the viability score in experiment [3] was 1.01 (active).
`COC(=O)C1C2C(=O)N(c3ccccc3)C(=O)C12c1ccc(Cl)cc1` (stereo unspecified): the NF-kB reporter in experiment [1] (setting [4]) was found to be 1.1 ± 0.094; in experiment [1] (agonist: LPS 0.1 ug/mL), 1.11 ± 0.09; in experiment [1] (agonist: MPLA […]) it was 1.01 ± 0.037. Also, the values for the IRF reporter in experiment [2] (agonist: 3'3'-cGAMP 10 ug/mL), in experiment [2] (agonist: LPS 0.1 ug/mL) and in experiment [2] (agonist: MPLA […]) were 1.01 ± 0.04, 1.03 ± 0.055 and 1.08 ± 0.11, respectively. The viability score in experiment [3] is 1 (active).
With `Cc1cc(N2CCNCC2)c2ccccc2n1`, the NF-kB reporter in experiment [1] (setting [4]) amounted to 0.0643 ± 0.01; in experiment [1] (agonist: LPS 0.1 ug/mL) it was 0.789 ± 0.062; in experiment [1] (agonist: MPLA […]) it was 0.899 ± 0.092. Further, the values for the IRF reporter in experiment [2] (agonist: 3'3'-cGAMP 10 ug/mL), in experiment [2] (agonist: LPS 0.1 ug/mL) and in experiment [2] (agonist: MPLA […]) were 0.561 ± 0.045, 1.15 ± 0.31 and 1.15 ± 0.16, respectively. Moreover, in experiment [3], the viability score was 0.994 (active).
`O=C(NCCN1CCN(c2ccccc2)CC1)c1ccc(F)cc1`: the figures for the NF-kB reporter in experiment [1] (setting [4]), in experiment [1] (agonist: LPS 0.1 ug/mL) and in experiment [1] (agonist: MPLA […]) were 1 ± 0.081, 1.04 ± 0.051 and 1.03 ± 0.026, respectively. The IRF reporter in experiment [2] (agonist: 3'3'-cGAMP 10 ug/mL) is 1.1 ± 0.18; in experiment [2] (agonist: LPS 0.1 ug/mL), 0.94 ± 0.045; in experiment [2] (agonist: MPLA […]), 0.83 ± 0.084. Further, the viability score in experiment [3] was 1 (active).
Regarding `Br.CN1C2CC(OC(=O)C(CO)c3ccccc3)CC1C1OC12` (stereo unspecified), the NF-kB reporter in experiment [1] (setting [4]) worked out at 1.32 ± 0.32; in experiment [1] (agonist: LPS 0.1 ug/mL), 0.999 ± 0.051; in experiment [1] (agonist: MPLA […]), 1.01 ± 0.074. The IRF reporter in experiment [2] (agonist: 3'3'-cGAMP 10 ug/mL) is 1 ± 0.034; in experiment [2] (agonist: LPS 0.1 ug/mL), 1.19 ± 0.13; in experiment [2] (agonist: MPLA […]), 1.19 ± 0.13. Moreover, in experiment [3], the viability score was 0.985 (active).
Consider `CC(O)(CS(=O)(=O)c1ccc(F)cc1)C(=O)Nc1ccc(C#N)c(C(F)(F)F)c1` (stereo unspecified), for which the NF-kB reporter worked out at 1.38 ± 0.26 in experiment [1] (setting [4]), 0.966 ± 0.081 in experiment [1] (agonist: LPS 0.1 ug/mL) and 0.952 ± 0.053 in experiment [1] (agonist: MPLA […]). The IRF reporter in experiment [2] (agonist: 3'3'-cGAMP 10 ug/mL) was 0.991 ± 0.067; in experiment [2] (agonist: LPS 0.1 ug/mL), 1.05 ± 0.095; in experiment [2] (agonist: MPLA […]), 1.23 ± 0.17. The viability score in experiment [3] was 0.987 (active).
